# Assay results as given in PubChem BioAssay (NCATS).
# Results filed as inconclusive are left out. Unmarked numbers belong to inactive results. Activity calls are given as the source filed them. Unless noted, the call rests on the fitted dose curve.
# Target: Atrial natriuretic peptide receptor 2 (Homo sapiens) (UniProt P20594)
# Assay: Natriuretic polypeptide receptor (hNpr2) antagonism - Pilot subtype selectivity assay (AID 1347050); further: potency means the concentration at half of the fitted maximal effect; on activity change, negative = inhibition: on the % scale 0 is the no-effect control and ±100 the full control effect
# Conditions: NPR2-expressing cells, cGMP antagonist-mode read-out; series mostly up to 38.3 µM; activity change, negative = inhibition: at the top concentration
# Procedure, shortened: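 HEK293 cells expressing hNpr2 and a GloSensor cGMP luciferase sensor, 1500/well, preloaded 2 h with 2% GloSensor reagent, compound 30 min, then 1 nM hNppC for 20 min. Antagonism from luminescence after versus baseline pre-read; LOPAC in 1:5 titrations.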
# Chain of Atrial natriuretic peptide receptor 2 (Homo sapiens) (P20594 whole entry, looked up): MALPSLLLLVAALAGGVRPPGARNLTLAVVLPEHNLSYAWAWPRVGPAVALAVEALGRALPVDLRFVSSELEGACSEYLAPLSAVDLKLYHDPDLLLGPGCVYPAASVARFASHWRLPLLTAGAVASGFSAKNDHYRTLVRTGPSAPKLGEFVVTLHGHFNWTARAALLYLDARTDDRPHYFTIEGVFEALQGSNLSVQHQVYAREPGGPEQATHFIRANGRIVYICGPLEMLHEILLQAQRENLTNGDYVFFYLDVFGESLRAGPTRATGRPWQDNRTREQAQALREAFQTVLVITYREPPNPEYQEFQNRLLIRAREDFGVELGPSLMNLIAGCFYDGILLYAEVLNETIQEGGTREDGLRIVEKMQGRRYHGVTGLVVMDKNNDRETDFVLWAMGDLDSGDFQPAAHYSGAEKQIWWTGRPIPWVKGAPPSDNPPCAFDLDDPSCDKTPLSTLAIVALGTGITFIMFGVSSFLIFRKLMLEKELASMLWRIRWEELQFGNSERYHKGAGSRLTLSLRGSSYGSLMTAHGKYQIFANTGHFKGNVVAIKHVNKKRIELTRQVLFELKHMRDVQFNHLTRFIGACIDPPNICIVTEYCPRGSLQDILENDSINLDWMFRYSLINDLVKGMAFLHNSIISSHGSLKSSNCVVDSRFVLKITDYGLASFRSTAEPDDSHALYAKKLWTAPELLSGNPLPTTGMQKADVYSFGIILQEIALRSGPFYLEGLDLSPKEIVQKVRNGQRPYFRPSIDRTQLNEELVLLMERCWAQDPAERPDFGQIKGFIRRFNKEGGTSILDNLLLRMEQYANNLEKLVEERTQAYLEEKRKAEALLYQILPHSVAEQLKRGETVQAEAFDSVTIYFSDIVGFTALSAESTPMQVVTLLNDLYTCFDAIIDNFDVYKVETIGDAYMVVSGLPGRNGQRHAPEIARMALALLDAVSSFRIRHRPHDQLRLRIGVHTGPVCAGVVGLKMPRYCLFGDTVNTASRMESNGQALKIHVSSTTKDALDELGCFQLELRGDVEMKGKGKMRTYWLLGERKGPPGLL
SMILES,"activity change, negative = inhibition [%]",Potency
O=c1[nH]c(=S)[nH]c(-c2ccccc2)c1Cc1c(O)ccc2ccccc12,-3.62,–
C=C1C[C@@]23CC[C@H]4[C@@](C)(CCC[C@@]4(C)C(=O)O)[C@@H]2CC[C@]1(O)C3,-2.68,–
CCCn1c(=O)c2[nH]c(C3CCCC3)nc2n(CCC)c1=O,17.9,–
O=c1cc(-c2ccccc2)[nH]c2nc(Cl)ccc12,-5.09,–
O=C1NC(=O)c2cc(Nc3ccccc3)c(Nc3ccccc3)cc21,-8.59,–
NC(=O)CNCCC(c1ccccc1)c1ccccc1,-0.0327,–
COc1ccccc1N1CCN(CCN(C(=O)c2ccc(F)cc2)c2ccccn2)CC1,-2.21,–
CC#CCOC(=O)c1c(C)nc2sc3c(c2c1N)CCC(O)C3 (stereo not drawn),-29.2,–
Nc1ccc2c3c(cccc13)C(=O)NC2=O,5.58,–
O=C(N[C@@H](Cc1ccccc1)C(=O)CCl)OCc1ccccc1,–,4.14 µM (active)
O=C(O)C1=CCCN(CCON=C(c2ccccc2)c2ccccc2)C1,-7.2,–
CCCn1c(=O)c2[nH]c(-c3ccc(S(=O)(=O)O)cc3)nc2n(CCC)c1=O,2.77,–
O=C(O)Cc1c[nH]c2ccc(O)cc12,2,–
Clc1nccc2c1ccc1ccccc12,5.21,–
O=C(O)/C=C/c1ccc(O)c(O)c1,2.72,–
O=C(O)Cc1ccc(O)c(O)c1,2.83,–
NCCCCN=C(N)N,9.59,–
Cc1cccc(C)c1OCC(N)C(C)C (stereo not drawn),-0.984,–
CNc1cc(NS(=O)(=O)c2ccc(N)cc2)nc(NC)n1,-1.48,–

SMILES,"activity change, negative = inhibition [%]",Potency
C#CC(N)CCC(=O)O (stereo not drawn),3.75,–
Nc1ccc(-c2nc3ccc(-c4nc5ccc(N)cc5[nH]4)cc3[nH]2)cc1,-4.87,–
CN[C@H](CC(=O)O)C(=O)O,2.32,–
CCCCCCCCCC[Si](C)(C)CCC(=O)NC(Cc1ccc(C)cc1)c1ccccc1 (stereo not drawn),5.17,–
c1ccc2c(c1)CCC[C@H]2Nc1nc2ccccc2[nH]1,7.66,–
C[C@H](O)C(=O)C1=Nc2c(nc(N)[nH]c2=O)NC1,1.66,–
c1ccc(CN2CCC3(CCCc4ccccc43)CC2)cc1,28.5,–
CC(C)NC[C@H](O)COc1cccc2ccccc12,-1.73,–
C[C@H]1CC2C3CCC4=CC(=O)C=C[C@]4(C)[C@@]3(Cl)[C@@H](O)C[C@]2(C)[C@@]1(O)C(=O)CO (stereo partly drawn),-3.66,–
OC1(c2ccc(Cl)cc2)CCN(Cc2c[nH]c3ccccc23)CC1,-3.69,–
NC(Cc1cccc(-c2ccccc2CP(=O)(O)O)c1)C(=O)O (stereo not drawn),-1.89,–
CN1Cc2sccc2C(c2ccc(O)c(O)c2)C1 (stereo not drawn),1.34,–
CC(O)C(O)[C@H]1CNc2nc(N)[nH]c(=O)c2N1 (stereo partly drawn),0.179,–
COc1ccc2c(c1)c(CC(=O)O)c(C)n2Cc1ccc(Cl)cc1,-3.83,–
Cn1c(=O)c2[nH]c(-c3ccc(S(=O)(=O)O)cc3)nc2n(C)c1=O,0.186,–
C[C@@]1(C2CCCC2)Cc2cc(OCC(=O)O)c(Cl)c(Cl)c2C1=O,17,–
CC(=O)/C(C)=N/O,-0.615,–
CN1CCCC1CCOC(C)(c1ccccc1)c1ccc(Cl)cc1 (stereo not drawn),–,11.7 µM (active)
CC(C)Cn1c(=O)n(C)c(=O)c2[nH]cnc21,-1.78,–

# Test system: not listed separately
# Assay: NS1 protein of Zika virus - qHTS assay to identify small molecule inhibitors in human HEK 293 cells (AID 1347053; active means well fitted inhibition curve with a large enough effect;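 further: plate controls were infected untreated cells for no effect and uninfected cells for full effect; nearly all actives have a fitted effect of over 55% in size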)
# Conditions: HEK293 ZIKV MR766 infection, NS1 TR-FRET, 24 h; series mostly up to 46.1 µM; activity change, negative = inhibition: at the top concentration
# Procedure, shortened: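 Following 20 h seeding, HEK 293 cells took compound, then 1 h later ZIKV MR766 (MOI = 0.5). Incubation ran 24 h at 37 C before TR-FRET detection of NS1; a drop in signal indicates inhibition.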
row,SMILES,"activity change, negative = inhibition [%]"
1,O=c1[nH]c(=S)[nH]c(-c2ccccc2)c1Cc1c(O)ccc2ccccc12,23.2
2,O=c1cc(-c2ccccc2)[nH]c2nc(Cl)ccc12,59.9
3,O=C1NC(=O)c2cc(Nc3ccccc3)c(Nc3ccccc3)cc21,34.9
4,COc1ccccc1N1CCN(CCN(C(=O)c2ccc(F)cc2)c2ccccn2)CC1,-2.19
5,CC#CCOC(=O)c1c(C)nc2sc3c(c2c1N)CCC(O)C3 (stereo not drawn),31
6,Nc1ccc2c3c(cccc13)C(=O)NC2=O,-2.94
7,CCCn1c(=O)c2[nH]c(-c3ccc(S(=O)(=O)O)cc3)nc2n(CCC)c1=O,-1.01
8,Cc1cccc(C)c1OCC(N)C(C)C (stereo not drawn),6.1
9,Nc1ccc(-c2nc3ccc(-c4nc5ccc(N)cc5[nH]4)cc3[nH]2)cc1,0.477
10,CC(C)NC[C@H](O)COc1cccc2ccccc12,7.05
11,C[C@H]1CC2C3CCC4=CC(=O)C=C[C@]4(C)[C@@]3(Cl)[C@@H](O)C[C@]2(C)[C@@]1(O)C(=O)CO (stereo partly drawn),-9.68
12,CN1Cc2sccc2C(c2ccc(O)c(O)c2)C1 (stereo not drawn),-12.5
13,CC(O)C(O)[C@H]1CNc2nc(N)[nH]c(=O)c2N1 (stereo partly drawn),-1.46
14,Cn1c(=O)c2[nH]c(-c3ccc(S(=O)(=O)O)cc3)nc2n(C)c1=O,0.0555
15,CC(=O)/C(C)=N/O,-16.9

# Target: Tyrosine-protein phosphatase non-receptor type substrate 1 (Homo sapiens) + Leukocyte surface antigen CD47 (Homo sapiens) (UniProt P78324+Q08722)
# Sequence (P78324 whole entry, looked up): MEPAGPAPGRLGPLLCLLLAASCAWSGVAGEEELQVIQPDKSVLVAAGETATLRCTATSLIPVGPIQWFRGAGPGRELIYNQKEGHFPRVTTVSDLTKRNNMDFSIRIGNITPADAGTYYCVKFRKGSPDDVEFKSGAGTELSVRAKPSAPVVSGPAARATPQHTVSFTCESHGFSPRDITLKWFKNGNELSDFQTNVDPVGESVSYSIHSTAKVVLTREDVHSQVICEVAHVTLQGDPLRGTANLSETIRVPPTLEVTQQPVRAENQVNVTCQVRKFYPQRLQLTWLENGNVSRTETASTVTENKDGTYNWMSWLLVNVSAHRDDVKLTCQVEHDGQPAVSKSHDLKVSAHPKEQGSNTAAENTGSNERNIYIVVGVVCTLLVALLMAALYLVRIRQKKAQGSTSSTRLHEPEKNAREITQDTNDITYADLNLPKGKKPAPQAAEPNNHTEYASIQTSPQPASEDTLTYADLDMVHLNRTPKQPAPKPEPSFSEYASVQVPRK
# Sequence (Q08722 whole entry, looked up): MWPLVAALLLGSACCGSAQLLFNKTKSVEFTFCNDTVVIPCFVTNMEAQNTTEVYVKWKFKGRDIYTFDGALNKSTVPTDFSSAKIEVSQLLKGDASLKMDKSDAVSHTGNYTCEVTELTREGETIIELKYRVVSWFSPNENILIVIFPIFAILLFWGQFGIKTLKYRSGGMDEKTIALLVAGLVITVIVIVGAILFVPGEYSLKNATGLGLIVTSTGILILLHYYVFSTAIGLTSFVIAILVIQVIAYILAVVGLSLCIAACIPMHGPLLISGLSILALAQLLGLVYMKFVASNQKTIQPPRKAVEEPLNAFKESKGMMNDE
# Assay: CD47-SIRPalpha protein protein interaction - LANCE assay qHTS validation (AID 1347057; active means well fitted curve in the direction sought with a large enough effect in the signal ratio, with a control signal flat, not every such curve was filed as active; the % refers to the signal ratio; further: 0% is about no effect)
# Conditions: Recombinant CD47-His / biotin-SIRPalpha, TR-FRET ratio; series mostly up to 38.3 µM; activity change, negative = inhibition: at the top concentration
# Procedure, shortened: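 First, His-tagged CD47 and Eu-labelled anti-His antibody met the compound for 30 min; next, site-specifically biotinylated SIRPalpha was added for 30 min; finally streptavidin-APC was added before reading the TR-FRET ratio.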
row,SMILES,"activity change, negative = inhibition [%]"
1,C=C1C[C@@]23CC[C@H]4[C@@](C)(CCC[C@@]4(C)C(=O)O)[C@@H]2CC[C@]1(O)C3,-0.438
2,CCCn1c(=O)c2[nH]c(C3CCCC3)nc2n(CCC)c1=O,-0.463
3,NC(=O)CNCCC(c1ccccc1)c1ccccc1,0.616
4,O=C(N[C@@H](Cc1ccccc1)C(=O)CCl)OCc1ccccc1,0.237
5,O=C(O)C1=CCCN(CCON=C(c2ccccc2)c2ccccc2)C1,2.02
6,O=C(O)Cc1c[nH]c2ccc(O)cc12,-0.373
7,Clc1nccc2c1ccc1ccccc12,-0.0622
8,O=C(O)/C=C/c1ccc(O)c(O)c1,1.6
9,O=C(O)Cc1ccc(O)c(O)c1,0.264
10,NCCCCN=C(N)N,1.4
11,CNc1cc(NS(=O)(=O)c2ccc(N)cc2)nc(NC)n1,2.51
12,C#CC(N)CCC(=O)O (stereo not drawn),-0.791
13,CN[C@H](CC(=O)O)C(=O)O,1.26
14,CCCCCCCCCC[Si](C)(C)CCC(=O)NC(Cc1ccc(C)cc1)c1ccccc1 (stereo not drawn),0.44
15,c1ccc2c(c1)CCC[C@H]2Nc1nc2ccccc2[nH]1,-0.02
16,C[C@H](O)C(=O)C1=Nc2c(nc(N)[nH]c2=O)NC1,0.578
17,c1ccc(CN2CCC3(CCCc4ccccc43)CC2)cc1,2.37
18,C[C@H]1CC2C3CCC4=CC(=O)C=C[C@]4(C)[C@@]3(Cl)[C@@H](O)C[C@]2(C)[C@@]1(O)C(=O)CO (stereo partly drawn),0.264
19,OC1(c2ccc(Cl)cc2)CCN(Cc2c[nH]c3ccccc23)CC1,2.31
20,NC(Cc1cccc(-c2ccccc2CP(=O)(O)O)c1)C(=O)O (stereo not drawn),1.58
21,CN1Cc2sccc2C(c2ccc(O)c(O)c2)C1 (stereo not drawn),2.34
22,COc1ccc2c(c1)c(CC(=O)O)c(C)n2Cc1ccc(Cl)cc1,1.71
23,C[C@@]1(C2CCCC2)Cc2cc(OCC(=O)O)c(Cl)c(Cl)c2C1=O,0.835
24,CN1CCCC1CCOC(C)(c1ccccc1)c1ccc(Cl)cc1 (stereo not drawn),0.915
25,CC(C)Cn1c(=O)n(C)c(=O)c2[nH]cnc21,0
